Screening results (PubChem)
ABCB6 inh MLPCN = blocks the human ABCB6 transporter; K562-ABCB6 porphyrin accumulation, flow cytometry, 1 h; active compounds read low; fluorescence ratio to DMSO, % at 10 µM; 0.19% of 360,000 active; AID 602162;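 active means fluorescence ratio to DMSO below 75%, the collection mean minus 3 SD; inconclusive means too few cells collected in the well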;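 further: signal is porphyrin accumulated inside mitochondria; 100% equals median channel fluorescence of DMSO control wells; lower ratio means ABCB6 inhibition with less porphyrin fluorescence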
Target sequence (Q9NP58 whole entry, looked up): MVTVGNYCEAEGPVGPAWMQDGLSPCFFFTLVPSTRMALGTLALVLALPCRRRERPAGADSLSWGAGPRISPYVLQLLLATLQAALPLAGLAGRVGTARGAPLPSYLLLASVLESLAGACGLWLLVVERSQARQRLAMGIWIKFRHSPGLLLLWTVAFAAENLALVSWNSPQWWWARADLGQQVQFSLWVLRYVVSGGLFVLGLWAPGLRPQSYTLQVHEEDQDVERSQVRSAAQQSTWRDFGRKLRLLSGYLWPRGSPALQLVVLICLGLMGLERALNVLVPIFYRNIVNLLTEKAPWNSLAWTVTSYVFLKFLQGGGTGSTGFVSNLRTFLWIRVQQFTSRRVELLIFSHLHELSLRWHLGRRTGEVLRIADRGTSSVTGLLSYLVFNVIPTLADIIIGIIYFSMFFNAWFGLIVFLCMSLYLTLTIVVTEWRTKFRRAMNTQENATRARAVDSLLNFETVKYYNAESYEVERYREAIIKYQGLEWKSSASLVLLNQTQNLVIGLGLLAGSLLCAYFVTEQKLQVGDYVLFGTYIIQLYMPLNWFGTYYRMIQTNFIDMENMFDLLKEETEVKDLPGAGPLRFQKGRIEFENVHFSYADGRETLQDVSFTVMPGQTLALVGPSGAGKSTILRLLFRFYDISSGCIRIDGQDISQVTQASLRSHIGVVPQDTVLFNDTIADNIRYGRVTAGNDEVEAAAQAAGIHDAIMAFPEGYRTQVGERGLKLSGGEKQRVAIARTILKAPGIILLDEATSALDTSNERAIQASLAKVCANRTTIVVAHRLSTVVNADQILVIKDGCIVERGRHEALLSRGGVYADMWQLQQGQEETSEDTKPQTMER
Myeloid diff MLP = promotes myeloid progenitor differentiation; ER-HoxA9 myeloid progenitors, lysozyme-GFP differentiation, flow cytometry; calls only at 10 µM; 1% of 360,000 active;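 active means normalized GFP-positive differentiation at or above the plate's own cutoff, the solvent-only control mean plus 3 SD; inconclusive means no clear call, values can overlap the other calls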;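 further: cells exposed to compound for four days before flow analysis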
Exocytosis inh = lytic granule exocytosis inhibition. TALL-104 LAMP-1 surface exposure, flow cytometry; cells stimulated with thapsigargin and PMA. inhibition, % at 10 µM. 0.66% of 360,000 active. AID 651702;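 active means inhibition above about 55%, limit read from the data; inconclusive means no clear call, values can overlap the other calls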
ABCB6 inh CP1 = inhibitors of human ABC transporter ABCB6; shares compounds with ABCB6 inh MLPCN; ratio response (% of DMSO), % at 10 µM; 700 tested, under 10 active; K562-ABCB6 porphyrin accumulation, flow cytometry, 1 h; active compounds read low; AID 602430;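 active means repeat-averaged ratio response below 75% of DMSO, the collection mean minus 3 SD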;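 further: median porphyrin fluorescence at 575 nm with 488 nm excitation from mitochondria; lower ratio means less porphyrin signal so ABCB6 inhibition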
Starred values were filed as active, the others as inactive; i = inactive; ? = inconclusive; / = no result shown; + = active, no number. Sampled rows, rich in hits. Any-hit rate of the full collection: about 1.8%.

SMILES | ABCB6 inh MLPCN | Myeloid diff MLP | Exocytosis inh | ABCB6 inh CP1
O=C(c1cnc2c(c1)COc1ccc(Cl)cc1-2)c1ccccc1O | 93.0 | i | -3.0 | /
CCN(CC)C(=O)Cn1cnc2sc(C(=O)Nc3cc(OC)c(OC)c(OC)c3)c(C)c2c1=O | 97.0 | i | -3.1 | 102.0
CC1CCN(c2ccc3nnc(CCC(=O)N4CCCCC4)n3n2)CC1 | 98.0 | ? | -2.2 | 100.0
CC(=O)Nc1cc(-c2ccc(N3CCN(C)CC3)cc2)cn2c(-c3ccc(F)c(Cl)c3)cnc12 | 109.0 | ? | 9.3 | /
CC(=O)c1cccc(-c2ccnc3c2CC(C(=O)Nc2cccc(Oc4ccccc4)c2)O3)c1 (stereo unspecified) | 99.0 | i | -4.9 | 101.0
CC(C)NC(=O)CC(c1ccccc1)c1cc(Br)ccc1O (stereo unspecified) | 98.0 | i | 2.2 | /
O=C(Nc1cccc2cccnc12)c1ccc2c(c1)OCCO2 | 43.0* | i | 3.5 | 97.0
COC(=O)CCN1CCC2CC1c1cc(N3CCCCC3)ccc12 (stereo unspecified) | 102.0 | i | 2.7 | /
CCOC(=O)N1CCN(S(=O)(=O)c2ccc(F)c(C(=O)Nc3cccc(C)c3C)c2)CC1 | 72.0* | i | 2.3 | 99.0
CC(NC(=O)CN(C)Cc1cccc(Cl)c1)c1ccccc1 (stereo unspecified) | 107.0 | i | -13.8 | /
CCCNC(=O)Cn1cnc2sc(C(=O)Nc3cc(OC)c(OC)c(OC)c3)c(C)c2c1=O | 101.0 | i | -1.5 | 97.0
O=C(Nc1cccnc1)c1ccc(Oc2ccccc2)cc1 | 98.0 | i | -3.9 | /
CC1CCN(S(=O)(=O)c2ccc(NC(=O)CN3CCN(C)CC3)cc2)CC1 | 102.0 | i | -0.3 | /
CC(=O)Oc1c(S(=O)(=O)c2ccccc2)c(C)nn1C(C)(C)C | 91.0 | i | 0.1 | /
O=CNc1cc(-c2ccccc2)cn2c(-c3ccc(F)c(Cl)c3)cnc12 | 104.0 | i | -2.6 | /
N#CC1=C(S)N(c2ccccc2)C2(CCCCC2)NC1=O | 99.0 | i | 21.2 | /
CN(CCOc1ccccc1)CC(=O)Nc1cc([N+](=O)[O-])ccc1Cl | 106.0 | i | -2.1 | /
COC(=O)c1cccc(-n2sc3ccccc3c2=O)c1 | 103.0 | i | 3.6 | /
O=[N+]([O-])c1cccc(COc2ncnc3cc([N+](=O)[O-])ccc23)c1 | 10.0* | i | 0.7 | 96.0
CC1CCC2(CC1)NC(=O)N(CC(=O)N1CCN(c3ccccc3)CC1)C2=O (stereo unspecified) | 92.0 | i | -2.0 | /
O=C(NCCc1ccc(O)c(Br)c1)c1ccc(Br)o1 | 123.0 | i | -6.2 | /
CN(C)C(=O)c1cn(-c2ccccc2)nc1-c1cc2ccccc2o1 | 35.0* | i | 1.3 | 100.0
O=CNc1cc(-c2ccccc2Oc2ccccc2)cn2c(-c3ccc(F)cc3)cnc12 | 100.0 | i | 14.5 | /
Nc1cc(Cl)ccc1CN1C(=O)c2ccccc2C1=O | 91.0 | i | -1.0 | /
Nc1nc(SCc2c(F)cccc2Cl)[nH]c(=O)c1-c1ccccc1 | 50.0* | i | 6.7 | 98.0
SMILES | ABCB6 inh MLPCN | Myeloid diff MLP | Exocytosis inh | ABCB6 inh CP1
CCC(C)Nc1ccc(NC(C)CC)cc1 (stereo unspecified) | 125.0 | ? | 2.7 | /
Cc1onc(-c2ccccc2)c1C(=O)OCCOc1cccc(Cl)c1 | 110.0 | / | 17.8 | /
CCOc1ccc2c(c1)ncn2Cc1ccccc1 | 93.0 | i | 1.0 | /
CC1(CNC(=O)C(=O)NCC2(C)CO2)CO1 (stereo unspecified) | 99.0 | ? | -13.0 | /
CCN(CC)c1ccc(C(=O)OCC(=O)N(C(C)C)C(C)C)cc1 | 96.0 | i | 1.6 | /
O=C(O)C1c2ccccc2Cc2ccccc21 | 98.0 | i | -3.9 | /
O=C(Cn1sc2ccccc2c1=O)Nc1ccccc1 | 107.0 | + | 49.6 | /
CCOC(=O)C1CCN(S(=O)(=O)c2ccc(OCC)cc2)CC1 | 99.0 | i | -0.9 | 101.0
COC(=O)[C@@]1(Cc2ccc(F)cc2)[C@H]2c3cc(C(=O)N(C)C)n(Cc4ccc(C)c(F)c4F)c3C[C@H]2CN1C(=O)c1ccccc1 | 118.0 | i | 5.4 | /
Cc1nnc(NC(=O)CS(=O)(=O)Cc2ccccc2)s1 | 106.0 | i | -3.8 | /
COc1ccc(NC2CCCN(C(=O)CCN3CCOCC3)C2)cc1 (stereo unspecified) | 96.0 | i | -4.8 | /
Cc1cccc2cc3c(nc12)SC(=NCC1CCCO1)N(Cc1ccco1)C3 (stereo unspecified) | 101.0 | i | 4.0 | /
COc1ccc(NC(=O)Cc2ccc(Cl)cc2)cc1NC(=O)c1ccco1 | 60.0* | i | -1.0 | 96.0
CCn1c(SCC(=O)Nc2nc3ccc(OC)cc3s2)nc2c1c(=O)n(C)c(=O)n2C | 72.0* | i | 0.2 | 100.0
CN1CCN(NC(=O)c2cc(-c3ccc(Cl)s3)nc3ccccc23)CC1 | 72.0* | i | 34.5 | 101.0
CC1(C(=O)NS(=O)(=O)c2ccc(Cl)cc2)CCN1C(=O)C1(c2ccc(Cl)cc2)CCC1 (stereo unspecified) | 97.0 | i | 3.3 | 99.0
CCOc1[nH]n(-c2ccccc2)c(=O)c1C=Nc1ccc(Cl)cc1 | 89.0 | i | 0.8 | /
Cc1ccc(S(=O)(=O)c2ccc(Cl)cc2)cc1S(N)(=O)=O | 87.0 | i | 15.7 | /
CC(C)c1ccc(-c2c(NCCc3ccccc3)c(=O)c2=O)cc1 | 96.0 | i | -11.9 | /
C=CCc1cccc(/C=N/NC(=O)CCCNc2ccc(C)cc2)c1O | 93.0 | i | -5.6 | /
CC(C)CCNC(=O)CCc1nnc2ccc(N3CCC(C)CC3)nn12 | 97.0 | i | -2.5 | 100.0
Fc1ccccc1NC(=S)N1CCN(Cc2ccc3c(c2)OCO3)CC1 | 89.0 | i | 0.5 | /
O=C(O)C(Cc1ccc(Cl)cc1)NS(=O)(=O)c1ccc(Cl)cc1 (stereo unspecified) | 49.0* | i | 1.1 | 102.0
CCN(CC(=O)NCc1ccc(F)cc1)CC(=O)Nc1cc(S(=O)(=O)N(C)C)ccc1C | 95.0 | i | -3.1 | /
COC(=O)C1=C(C)NC2=C(C(=O)CC(c3cccs3)C2)C1c1ccsc1 (stereo unspecified) | 103.0 | i | -9.8 | /
SMILES | ABCB6 inh MLPCN | Myeloid diff MLP | Exocytosis inh | ABCB6 inh CP1
CCCNC(=O)c1ccc(N2CCC3(CC2)CC(c2ccccc2)=NO3)c(NC(=O)c2ccc(Br)cc2)c1 | 92.0 | i | -2.7 | /
CCOC(=O)C1CCN(S(=O)(=O)c2ccc(Cl)s2)CC1 | 68.0* | i | 4.8 | 99.0
CC1=Nc2ccc(C)cc2/C1=C/c1c(N)n2c(S(=O)(=O)C(C)C)nsc2nc1=O | 98.0 | i | -1.0 | /
CCC(=O)Nc1ccc(N2CCN(S(C)(=O)=O)CC2)cc1 | 97.0 | i | 3.0 | /
COc1ccc(Cl)cc1NC(=O)COC(=O)CCCC1=NS(=O)(=O)c2ccccc2N1 | 101.0 | i | -1.3 | 102.0
CCSC1=N/C(=C\c2ccc(C(=O)O)cc2)C(=O)S1 | 91.0 | i | -0.4 | /
O=C(CCC1CCCCC1)NCCS(=O)(=O)N1CCN(c2ccc(F)cc2)CC1 | 100.0 | i | 1.6 | /
CC1CCC(C(C)C)C(OC(=O)Cn2c(-c3ccccc3)[n+](C)c3ccccc32)C1 (stereo unspecified) | 89.0 | ? | 44.4 | /
